The supplement of paper PMC11732987, “Enantioselective OTUD7B fragment discovery through chemoproteomics screening and high-throughput optimisation” (Communications Chemistry, 2025)

target: USP14 (UniProt P54578); assay: log2 ratio of Biotin-Ahx-Ub-VS probe labelling (fragment/DMSO); higher = less target engagement (more negative = stronger competition), active = hit call of the paper (q ≤ 0.05, log2 ratio ≤ -1); settings: compound concentration: 200 uM; treatment time: 3 h
Method: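 Competitive ABPP in HEK293T cell lysate. Lysates were treated with each chloroacetamide fragment at 200 µM for 3 h, then with Biotin-Ahx-Ub-VS (0.5 µM, 1 h), NeutrAvidin-enriched and analysed by diaPASEF LC-MS/MS. Protein LFQ was median-normalised; average log2 ratio is fragment/DMSO from an unpaired t-test (n=3 treated, n=44 DMSO). Hits: q ≤ 0.05, log2 ratio ≤ -1, unique peptides ≥ 2.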

Chain of USP14 (P54578 whole entry, the tested form may be a part): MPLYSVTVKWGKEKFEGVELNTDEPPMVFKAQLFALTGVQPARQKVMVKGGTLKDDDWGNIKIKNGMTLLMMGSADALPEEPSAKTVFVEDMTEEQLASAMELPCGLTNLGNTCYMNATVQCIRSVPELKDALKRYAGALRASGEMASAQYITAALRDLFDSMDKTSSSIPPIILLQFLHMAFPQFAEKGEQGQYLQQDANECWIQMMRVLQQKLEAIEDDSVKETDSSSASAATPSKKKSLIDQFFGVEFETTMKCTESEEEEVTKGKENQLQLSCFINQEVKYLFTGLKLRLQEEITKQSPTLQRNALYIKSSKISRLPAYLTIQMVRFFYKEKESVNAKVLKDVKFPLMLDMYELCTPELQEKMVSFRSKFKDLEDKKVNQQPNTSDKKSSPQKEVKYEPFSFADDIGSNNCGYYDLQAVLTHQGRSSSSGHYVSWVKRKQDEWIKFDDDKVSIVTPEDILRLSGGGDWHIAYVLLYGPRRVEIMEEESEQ

log2 ratio of Biotin-Ahx-Ub-VS probe labelling, inactive:
O=C(CCl)Nc1ccc(Cl)c(F)c1 -0.481
O=C(CCl)NCc1cccc(F)c1 -0.167
Cc1cc(NC(=O)CCl)n(-c2ccccc2)n1 0.0764
CC(=O)C1CCCCN1C(=O)CCl (stereo not given) -0.101
O=C(CCl)N(Cc1ccsc1)C1CC1 -0.456
CC(NC(=O)CCl)c1csc(-c2ccccc2)n1.Cl (stereo not given) -0.367
NC(=O)C1CCCN(C(=O)CCl)C1 (stereo not given) -0.153
O=C(CCl)Nc1ccc(N2CCCC2=O)cc1 -0.139
Cc1ccccc1OCC(=O)N1CCN(C(=O)CCl)CC1 -0.131
CN(C)S(=O)(=O)c1ccccc1CNC(=O)CCl 0.0554
O=C(CCl)N1CCCC1c1ccsc1 (stereo not given) -0.248
Cc1c(NC(=O)CCl)c(=O)n(-c2ccccc2)n1C -0.215
COc1cc(Cl)c(C)cc1NC(=O)CCl -0.458
CCC1c2ccsc2CCN1C(=O)CCl (stereo not given) -0.479
CC(NC(=O)CCl)c1cccc2ccccc12 (stereo not given) -0.209
N#Cc1cnn(-c2ccccc2)c1NC(=O)CCl -0.345
O=C(CCl)N1c2ccccc2NC(=O)C12CCCC2 -0.661
Cc1cccc(C(CNC(=O)CCl)N2CCOCC2)c1.Cl (stereo not given) 0.0229
Cl.O=C(CCl)NCCN1CCc2ccccc21 -0.483
Cl.O=C(CCl)N[C@H]1C[C@@H](n2cccn2)C1 -0.208
C[C@@H](NC(=O)CCl)c1cccc(C#N)c1 -0.243
CC(NC(=O)CCl)c1noc(Cc2ccccc2)n1 (stereo not given) -0.411
O=C(CCl)Nc1ccc2c(c1)OC(F)(F)O2 -0.0555
O=C(CCl)NCCc1ccc2c(c1)OCCO2 -0.579
O=C(CCl)NCCC1COCCO1 (stereo not given) -0.27
O=C(CCl)Nc1nnc(CC(F)(F)F)o1 -0.206
O=C(CCl)N(C1=CCCCC1)C1CC1 -0.423
COc1ccc(-c2csc(NC(=O)CCl)n2)cc1 -0.0511
CN(CCc1ncc(Br)cn1)C(=O)CCl.Cl -0.0202
N#Cc1ccccc1N1CCN(C(=O)CCl)CC1 -0.673
O=C(CCl)N1CCc2nc[nH]c2C1c1ccc(Cl)cc1 (stereo not given) -0.69
O=C(CCl)N1CCC[C@@H]1c1ccon1 -0.652
O=C(CCl)N1CCCC2CCCCC21 (stereo not given) -0.25
O=C(CCl)Nc1cc2c(cc1Cl)OCCO2 0.233
O=C(CCl)NC1CCS(=O)(=O)c2ccccc21 (stereo not given) -0.152
Cc1nc(CNC(=O)CCl)c2ccccn12.Cl 0.113
COc1cccc(CN(C)C(=O)CCl)c1 -0.252
Cc1ccc(CC(CO)CNC(=O)CCl)cc1 (stereo not given) -0.262
O=C(CCl)N1CCCN(C(=O)c2ccc(Cl)cc2)CC1 -0.452
O=C(CCl)N1CCN(c2nc3ccccc3o2)CC1 -0.836
